Screening results from PubChem.
ALDH1A1 block = inhibitors of human aldehyde dehydrogenase 1A1; Potency, µM (top dose mostly 75.3 µM), for the others: top-dose activity, negative = inhibition, usual class: inhibitors; AID 1030; Purified ALDH1A1, NADH fluorescence, propionaldehyde substrate; 7.3% of 220,000 active;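 also: potency is read from the fitted curve at half-maximal effect; plate controls were no enzyme wells and a reference inhibitor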
GoLoco inh red = blocks human Gai1 binding to RGS12 GoLoco peptide, red readout; P63096; Gai1:RGS12 GoLoco peptide FP, rhodamine, 10 min; Potency, µM (doses to about 61.6 µM), inactives show at the highest dose activity, negative = inhibition, most hits filed as inhibitors; 0.44% of 230,000 active; AID 880; active = well fitted inhibition curve with a large enough effect, not every such curve was filed as active; inactive = no such curve, though single readings can be large or run the other way; also: potency is read from the fitted curve at half-maximal effect; nearly all actives have a fitted effect of over 30% in size
Coupling enz = inhibits coupling enzyme system, counter-screen for aldolase hits. coupling enzyme system counterscreen, AmpLite Red fluorescence. activity change, negative = inhibition, % at 58.2 µM, hits read low. 0.67% of 290,000 active. AID 2472; in the data active = activity change below about -30%
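Counterscreen of the coupled detection system alone, without aldolase: glyceraldehyde-3-phosphate coupling enzymes plus AmpLite Red readout. Compounds at 57.5 uM final, 10 min RT preincubation, 20 min RT reaction, fluorescence 525/598 nm.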
KDM4E inh = inhibitors of human JMJD2E histone demethylase; JMJD2E catalytic domain, FDH-coupled NADH fluorescence (FDH is formaldehyde dehydrogenase); B2RXH2; Potency, µM (top dose mostly 57.1 µM), for the others: at the highest dose activity change, negative = inhibition, most hits filed as inhibitors; 1.6% of 230,000 active;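 also: potency is read from the fitted curve at half-maximal effect; 0% = wells with enzyme and -100% = buffer wells without enzyme; nearly all actives have a fitted effect of over 50% in size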
Target sequence (B2RXH2 1-337 limits assumed): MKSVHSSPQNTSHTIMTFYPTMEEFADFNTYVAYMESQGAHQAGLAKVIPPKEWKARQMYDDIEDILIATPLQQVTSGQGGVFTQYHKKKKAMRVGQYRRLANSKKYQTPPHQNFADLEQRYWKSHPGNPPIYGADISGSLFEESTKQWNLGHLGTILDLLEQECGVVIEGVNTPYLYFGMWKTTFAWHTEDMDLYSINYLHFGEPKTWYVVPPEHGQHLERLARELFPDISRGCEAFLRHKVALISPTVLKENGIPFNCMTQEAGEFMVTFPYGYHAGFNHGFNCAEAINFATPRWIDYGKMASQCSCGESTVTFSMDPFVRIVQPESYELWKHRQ
NPSR antag = blocks cAMP signaling of the human neuropeptide S receptor. Q6W5P4. CHO-NPSR cells, cAMP TR-FRET, antagonist mode. Potency, µM (top dose mostly 38.3 µM), for inactives: top-dose activity change, negative = inhibition, usual class: inhibitors. 1% of 220,000 active. AID 1461; active = well fitted curve in the direction sought with a large enough effect; inconclusive = small, poorly fitted or top-dose-only effect, or another doubt; inactive = no such curve, though single readings can be large; an effect the other way counts as inactive or inconclusive; also: potency is read from the fitted curve at half-maximal effect; nearly all actives have a fitted effect of over 50% in size
Target sequence (Q6W5P4 whole entry, looked up): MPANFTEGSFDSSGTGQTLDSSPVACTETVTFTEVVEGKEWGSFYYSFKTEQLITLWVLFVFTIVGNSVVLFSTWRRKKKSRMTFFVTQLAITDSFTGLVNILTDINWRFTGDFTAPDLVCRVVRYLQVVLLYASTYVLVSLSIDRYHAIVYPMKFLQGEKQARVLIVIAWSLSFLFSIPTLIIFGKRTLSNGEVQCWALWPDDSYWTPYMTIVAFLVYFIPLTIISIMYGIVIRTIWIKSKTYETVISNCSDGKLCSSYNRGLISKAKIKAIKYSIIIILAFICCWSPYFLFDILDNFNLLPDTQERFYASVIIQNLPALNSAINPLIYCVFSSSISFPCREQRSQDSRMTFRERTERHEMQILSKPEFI
Sfp inh = Sfp phosphopantetheinyl transferase inhibition; Q9F4F7; Biochemical Sfp PPTase activity, qHTS; Potency, µM, for the others: largest response in the series, negative = inhibition, usual class: inhibitors; 3.5% of 310,000 active; AID 1490; active = well fitted curve in the direction sought with a large enough effect; inconclusive = small, poorly fitted or top-dose-only effect, or another doubt; inactive = no such curve, though single readings can be large; an effect the other way counts as inactive or inconclusive;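 also: the enzyme is Sfp with the accession as filed and its product quenches rhodamine fluorescence; potency is read from the fitted curve at half-maximal effect; 0% = enzyme reaction without inhibitor and -100% = no enzyme wells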
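Fluorescence-quenching assay: 15 nM Sfp-PPTase preincubated 15 min at room temperature with compound, then 5 uM rhodamine-CoA and 12.5 uM BHQ-2-labelled YbbR peptide added. Fluorescence (ex 525/em 598 nm) read at start and after 30 min; difference gives rate.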
Numbers without * were called inactive; u = inconclusive; x = no result given; [ ] = dose if it differs, or a comment. Only some compounds are listed: those with a hit (about 8.5% of all), similar ones and a draw of the others. Unless noted, calls follow the shape of the dose curve; as a rule, active = well fitted inhibition curve with a large enough effect (not every such curve was filed as active); inconclusive = small, poorly fitted or top-dose-only effect, or another doubt; inactive = no such curve, though single readings can be large or run the other way. Unless noted, % is scaled to controls: 0 for no effect and ±100 for the full control effect.

SMILES	ALDH1A1 block	GoLoco inh red	Coupling enz	KDM4E inh	NPSR antag	Sfp inh
CC/C=C\CC[C@H](O)C1=CCCCC1=O	10%[13.5 µM]	x	0	x	x	1%
Cc1cc(/C=C(/C#N)c2nc3ccccc3[nH]2)c(C)n1-c1cc(C(=O)O)cc(C(=O)O)c1	2%	12%	-4	22µM*	4%	0%
FC(F)(F)c1cccc(NC(=S)Nc2ccc(Cl)c(Cl)c2)c1	13µM*	8%	-7	-23%	u	-19%
CCCCn1c(=O)c2c(O)cc(=O)oc2c2ccccc21	16µM*	22%	3	-2%	-24%[46.1 µM]	7%
Cc1cc(C(=O)CSc2nnnn2C)c(C)n1-c1ccc2c(c1)OCCO2	u	21%	-45*	-5%	-30%[46.1 µM]	45µM*
O=C(c1cc2ccccc2o1)N1CCN=C1SCc1cccnc1	2%	18%	4	6%	-13%[46.1 µM]	11%
Cc1cc(-c2ccccc2)nc(Oc2ccc(C(C)(C)C)cc2)c1S(C)(=O)=O	-12%	-4%	-2	-28%	u	-2%
CC(=O)c1ccc2c(c1)C1C=CCC1C(c1ccc(S(=O)(=O)N3CCOCC3)cc1)N2 (configuration not stated)	25µM*	15%	-9	-20%	-1%	-28%
O=C(O)c1[nH]c2ccc(Br)cc2c1CCN1C(=O)c2cccc([N+](=O)[O-])c2C1=O	32µM*	4%	8	3%	2%	3%
O=C(CCl)N(c1ccccc1)c1ccccc1	0.045µM*	5%	-1	-6%	u	4%
Cc1cc(O)c(/C=N/Nc2ccccc2Cl)c(=O)o1	10µM*	17%	1	u	-13%[46.1 µM]	-11%
CC(=O)N1CCN(C(=S)c2ccc(N(C)C)cc2)CC1	8.9µM*	-11%	6	-4%	-11%[46.1 µM]	35µM*
O=C(CCc1ccccc1)NNC(=O)c1ccccn1	1%	-2%	-2	u	14%	12%
CC(=O)N1C(=O)C2(C(C#N)=C(N)Oc3c2c(C)nn3-c2ccccc2)c2ccccc21 (configuration not stated)	u	-6%	-27	-13%	-11%[46.1 µM]	-14%
CCSc1oc(-c2ccco2)nc1S(=O)(=O)c1ccc(C)cc1	x	x	0	x	x	-11%
O=C(NCCCN1CCOCC1)c1ccc(Cl)cc1	x	x	x	x	x	4%
O=C1C(Cl)=C(NC(=O)c2ccccc2)C(=O)C(Cl)=C1NC(=O)c1ccccc1	x	x	-29	x	x	0.89µM*
CC(=O)c1cccc(NC(=O)c2ccc(S(=O)(=O)N3CCCCC3)cc2)c1	22µM*	5%	-2	-3%	-16%[46.1 µM]	-9%
COc1c(O)c(O)cc2c1oc1c3ccccc3oc(=O)c21	u	-30%	-14	16µM*	x	u
CC(=O)Nc1ccc(S(=O)(=O)NC2CC2)cc1	x	x	2	x	x	3%
CC(C)(C)c1cc(/C=C(\C#N)C(N)=S)cc(C(C)(C)C)c1O	2.8µM*	104%	x	u	-22%[46.1 µM]	-22%
O=C(/C=C/c1ccc(OCc2ccccc2)c(OCc2ccccc2)c1)c1cccnc1	7.1µM*	21%	9	-10%	-57%	-4%
CCn1c(SCC(=O)Nc2ccc3c(c2)oc2ccccc23)nnc1-c1ccc(N)cc1	25µM*	13%	0	-8%	-17%[46.1 µM]	0%
N#Cc1c(N)oc(-c2ccc3c(c2)OCO3)c1-c1ccc2c(c1)OCO2	u	109%	-38*	u	-17%[46.1 µM]	4%
Cc1ccc(C)c(C(=O)COc2ccc(C)nc2[N+](=O)[O-])c1	1.6µM*	8%	-3	-6%	-7%[46.1 µM]	-20%
SMILES	ALDH1A1 block	GoLoco inh red	Coupling enz	KDM4E inh	NPSR antag	Sfp inh
O=C(CC1Sc2ccccc2NC1=O)NCc1ccccc1 (configuration not stated)	x	-23%	-1	0%	-3%[7.67 µM]	8%
COc1ccc(C2C(C(C)=O)=C(O)C(=O)N2C)c(OC)c1 (configuration not stated)	-1%	4%	3	0%	-5%[46.1 µM]	-9%
Cc1ccc(C)c(NC(=S)NNC(=O)c2csc(C)c2C)c1	-9%	14%	-1	16%	4%	3%
Cc1cc(C)nc(SSc2nc(C)cc(C)n2)n1	x	x	1	x	x	2.2µM*
COc1ccc(-c2nnc3n2N=C(c2ccccc2OC)CS3)cc1OC	x	x	-3	x	x	-12%
CCCC(=O)NCc1ccc2c(c1)cc(C)n2C	-5%	0%	-19	u	-8%[46.1 µM]	u
Cn1c(=O)c(=O)n(C)c2cc(S(=O)(=O)CCC(=O)Nc3c(F)c(F)c(F)c(F)c3F)ccc21	x	x	x	x	x	4%
O=C(COC(=O)C(Cc1ccccc1)NC(=O)c1ccc(Cl)cc1)c1ccc(Cl)cc1 (configuration not stated)	u	34%	1	-4%	-23%	28%
CCCc1c(C(=O)NNc2ccccc2OC)cnn1-c1ccccc1	7.9µM*	-17%	6	-3%	4%	-5%
CCOC(=O)C1(Cc2ccc(OC)cc2)CCN(S(C)(=O)=O)CC1	18%	-3%	-3	-4%	-8%	10%
COc1ccccc1NC(=O)CN(Cc1ccco1)C(=O)c1ccc(Cl)nc1	16µM*	4%	-2	3%	2%	10%
COc1ccc(CN2CCN(C3CCC3)CC2CCO)cc1C (configuration not stated)	x	x	0	x	x	2%
COc1ccc2nc(N3CCC(O)CC3)c(C#N)cc2c1	u	3%	-34*	u	0%[46.1 µM]	-17%
COc1ccc(-n2c(Cc3cccn3C)nnc2SCC(=O)Nc2cccc(C)c2C)cc1	14µM*	29%	2	-4%	-6%	-10%
c1coc(-c2nnc3sc(Cc4cccs4)nn23)c1	20µM*	58%	2	2%	-5%[46.1 µM]	-4%
O=C(c1cccc(F)c1)N1CCC2(CCCN(c3cccc(-c4ccccc4)c3)C2)CC1	11µM*	159%	2	x	x	0%
COc1cccc(/C=C/C(=O)NCc2ccc(S(N)(=O)=O)cc2)c1	u	16%	0	u	13%	17%
NC(=O)Cn1c(=O)n(C2CCCCC2)c(=O)c2c3c(sc21)CCCCC3	u	-1%	-1	3%	-46%	50µM*
